In PubChem BioAssay (NCI) one finds growth data, which are given here for eight molecules.

Holding throughout (experiment): NCI-60 one-dose screen, 48 h (100 = growth as untreated, 0 = no growth, -100 = all killed)
Settings in all cases: 10 µM unless noted

Experiment [1] relates to MOLT-4 leukemia.
Experiment [2] has as its system SR leukemia.
In experiment [3] the test system is RPMI-8226 leukemia.
The subject of experiment [4] is OVCAR-8 ovarian.
For experiment [5], the system named is OVCAR-5 ovarian.
Experiment [6] concerns OVCAR-4 ovarian.
Experiment [7] concerns SK-OV-3 ovarian.
Experiment [8] concerns IGROV1 ovarian.
The subject of experiment [9] is OVCAR-3 ovarian.
Experiment [10] concerns HS 578T breast.
The subject of experiment [11] is T-47D breast.
The subject of experiment [12] is MDA-MB-435 melanoma.
In experiment [13] the test system is SW-620 colon.
Experiment [14] has as its system MCF7 breast.
In experiment [15] the test system is KM12 colon.
Experiment [16] has as its system NCI/ADR-RES ovarian.
The test system of experiment [17] is BT-549 breast.
The subject of experiment [18] is HCT-116 colon.
Experiment [19] relates to HCC-2998 colon.

“And” between values parts separate entries of the source, which are not always exact repeats. Identical values can stand only once. The panel holds about 83,000 compounds, 20% with a hit somewhere; the sample as a whole holds those more often.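 Plates (96-well) were seeded with cells, treated with compound at one concentration, and incubated for 48 hours before percent growth was determined.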 The source made the active and inactive calls. The calls were made as follows: active = growth percent below 10; inactive = the rest.

On to `O=S(=O)(c1ccc(O)cc1)c1ccccc1O`, for which the growth in experiment [1] is 103% (inactive); in experiment [2] it was 103% (inactive); in experiment [3] it was 99.8% (inactive); in experiment [4] it was 102% (inactive); in experiment [5], 98.9% (inactive); in experiment [6], 116% (inactive). The growth was 107% (inactive) in experiment [7]; 117% (inactive) in [8]; 110% (inactive) in experiment [9]; 104% (inactive) in [10]; 102% (inactive) in experiment [11]; 110% (inactive) in experiment [12]. In addition, the growth is 106% (inactive) in experiment [13], 104% (inactive) in [14] and 107% (inactive) in experiment [15].
Regarding `COc1ccc2c(c1)c(-c1nc(-c3cn(C)c4ncccc34)cs1)cn2CCCCN1CCOCC1`, the growth was -15.6% (active) in experiment [1]; -5.63% (active) in [2]; -18.1% (active) in experiment [3]; 48.5% (inactive) in experiment [4]; 56.9% (inactive) in experiment [5]; 60.2% (inactive) in [6]. Further, the growth in [7] is 79.7% (inactive); in experiment [8], 67.8% (inactive); in [9] it was 50.8% (inactive); in [16] it was 59.6% (inactive); in experiment [11], 64.5% (inactive); in experiment [17] it was 76.8% (inactive). The growth is -83.4% (active) in experiment [12]; -77.1% (active) in [13]; 15.1% (inactive) in [14]; 11.4% (inactive) in experiment [18]; 7.68% (active) in experiment [19]; -5.62% (active) in [15].
Regarding `Oc1cc(N2CC2)c(O)cc1N1CC1`, the growth in [1] was 9.13% (active); in [2], 21.6% (inactive); in [3], 2.53% (active); in experiment [4], 11.2% (inactive); in experiment [5], 2.7% (active); in experiment [6], 18% (inactive). Also, the growth in [7] is 2.44% (active); in experiment [8] it was -38.3% (active); in experiment [9], -34.4% (active); in [16] it was 1.01% (active); in experiment [11] it was 19.2% (inactive); in [17], 30% (inactive). Besides, the growth is 0.0051% (active) in [12]; 3.72% (active) in experiment [13]; -30.3% (active) in experiment [14]; 6.02% (active) in [18]; -55.2% (active) in experiment [19].
Consider `CC[C@H](CC[C@@H](C)[C@H]1CC[C@H]2[C@@H]3CC[C@H]4C[C@]5(CC[C@]4(C)[C@H]3CC[C@]12C)OO[C@](C)(C(F)(F)F)O5)C(C)C`, for which the growth in experiment [1] is 95% (inactive); in experiment [2], 93.9% (inactive); in experiment [3], 98.3% (inactive); in experiment [4] it was 97% (inactive); in experiment [5] it was 74.3% (inactive); in experiment [6], 88.4% (inactive). Further, the growth in experiment [7] is 89.9% (inactive); in experiment [8] it was 79.3% (inactive); in [9], 93.2% (inactive); in experiment [16] it was 98% (inactive); in experiment [11] it was 87.9% (inactive); in [17], 82.2% (inactive). In addition, the growth was 96.9% (inactive) in experiment [12]; 92.4% (inactive) in experiment [13]; 93.2% (inactive) in experiment [14]; 98.3% (inactive) in experiment [18]; 104% (inactive) in experiment [19].
Regarding `Clc1ccc(COC(Cn2ccnc2)c2ccc(Cl)cc2Cl)c(Cl)c1` (centres undefined), the growth in experiment [1] is 41.5% (inactive) and 45.3% (inactive); in experiment [2], 65% (inactive); in [3], 41.2% (inactive) and 54.6% (inactive); in experiment [4], 38.4% (inactive); in experiment [5], 64.5% (inactive) and -11.4% (active); in experiment [6], 49% (inactive) and 63.2% (inactive). Further, the growth is 79.7% (inactive) and 91% (inactive) in [7]; 38.3% (inactive) and 22.3% (inactive) in [8]; 48.9% (inactive) and 64.2% (inactive) in experiment [9]; 21.7% (inactive) and -21.9% (active) in [16]; 46.4% (inactive) and 36.5% (inactive) in [11]; 51.8% (inactive) and 40.9% (inactive) in experiment [17]. Moreover, the growth was 8.47% (active) and 20.5% (inactive) in [12]; 58.3% (inactive) and 62.2% (inactive) in [13]; 39.3% (inactive) and 35% (inactive) in experiment [14]; 14.6% (inactive) and 16.1% (inactive) in experiment [18]; 47.4% (inactive) in [19]; 40.2% (inactive) and 43.2% (inactive) in experiment [15].
In the case of `C[C@@H]1C/C=C\C(=O)O[C@H](/C=C/C#C/C=C/C(C)(C)[C@@H](O)c2cccc(O)c2Br)[C@@H](C)/C=C/[C@H](C)C[C@H](OC(N)=O)C1`, the growth was 19.7% (inactive) in experiment [1]; 5.45% (active) in [2]; 11.3% (inactive) in experiment [3]; 20.3% (inactive) in [4]; 46.8% (inactive) in experiment [5]; 50.3% (inactive) in [6]. The growth in experiment [7] was 55.9% (inactive); in experiment [8], 48.6% (inactive); in [9] it was 41.5% (inactive); in [16] it was 33.5% (inactive); in experiment [11], 12.6% (inactive); in experiment [17], 43.8% (inactive). Also, the growth in [12] was 19.2% (inactive); in [13], 30.4% (inactive); in [14], 18.6% (inactive); in experiment [18], 14.2% (inactive); in experiment [19] it was 28.2% (inactive); in experiment [15] it was 40.3% (inactive).
Consider `CC(C)COC(=O)Cc1ccccc1`, for which the growth was 103% (inactive) in experiment [1]; 100% (inactive) in [2]; 103% (inactive) in experiment [3]; 110% (inactive) in [4]; 106% (inactive) in experiment [5]; 105% (inactive) in [6]. Moreover, the growth in experiment [7] is 105% (inactive); in experiment [8], 109% (inactive); in experiment [9], 111% (inactive); in experiment [10], 102% (inactive); in [16] it was 110% (inactive); in [17], 108% (inactive). The growth is 106% (inactive) in experiment [12]; 107% (inactive) in experiment [13]; 106% (inactive) in experiment [14]; 105% (inactive) in experiment [18]; 107% (inactive) in experiment [19]; 105% (inactive) in experiment [15].
As to `COc1ccc2c(c1)C1(C)CCN(C)CC(C1)C2O` (centres undefined), the growth in experiment [1] was 94.1% (inactive); in [2], 94.2% (inactive); in experiment [3] it was 98.7% (inactive); in [4] it was 101% (inactive); in [5] it was 99.3% (inactive); in experiment [6], 103% (inactive). In addition, the growth in experiment [7] is 107% (inactive); in experiment [8] it was 86.9% (inactive); in experiment [9], 109% (inactive); in experiment [10] it was 116% (inactive); in [11], 95.2% (inactive); in experiment [17], 98.2% (inactive). Also, the growth in experiment [12] is 105% (inactive); in [13] it was 101% (inactive); in experiment [14] it was 96% (inactive); in experiment [18] it was 97.8% (inactive); in [19], 89.9% (inactive); in [15], 102% (inactive).
